Screening data deposited in PubChem by several laboratories.
In the library only some 0.9% were active in any assay of this set; here they are far more common.
Yp Topo-I inh: blocks Yersinia pestis topoisomerase I activity. 0.064% of 360,000 active. Y. pestis Topo-I cleavage product accumulation, plate reader. activity, % at 10 µM. AID 504884; in the data active = activity above about 50%, passing the limit was not always enough
SARS 3CLpro inh-1: SARS-CoV 3CLpro protease inhibition; P0C6X7; recombinant SARS-CoV 3CLpro, quenched FRET peptide cleavage; inhibition, % at 6 µM; 0.14% of 290,000 active; AID 1706; in the data active = inhibition above about 12%
SSB-PriA inh: inhibitors of Klebsiella pneumoniae PriA binding to SSB C-terminal tail; inhibition, % at 33 µM; AID 1272365; 0.6% of 430,000 active; AlphaScreen SSBct-PriA binding, biotinylated peptide; in the data active = inhibition mostly above about 37%, no sharp cut-off; inactive = mostly below about 20%;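 note: plate controls were negative control peptide for no effect and reference peptide for full effect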
MazEF act: MazEF (E. coli) toxin RNase activation; P0AE70; FAM/BHQ RNA-DNA oligo cleavage fluorescence, 5 h; activation, % at 20 µM; 0.32% of 350,000 active; AID 504720; in the data active = activation above about 50%
Target sequence (P0AE70 whole entry, looked up): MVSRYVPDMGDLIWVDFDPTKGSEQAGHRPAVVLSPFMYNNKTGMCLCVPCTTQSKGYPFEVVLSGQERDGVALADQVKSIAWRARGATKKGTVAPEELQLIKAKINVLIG
SARS 3CLpro inh-2: SARS 3CLpro inhibition, confirmation assay | shares compounds with SARS 3CLpro inh-1 | QFRET protease activity assay | inhibition, % at 6 µM | 36% of 380 active; in the data active = inhibition above about 13%
Active calls of the source: *; i = inactive; . = not tested or not shown.

SMILES	Yp Topo-I inh	SARS 3CLpro inh-1	SSB-PriA inh	MazEF act	SARS 3CLpro inh-2
COc1cc(C2CC(c3cccs3)=NN2C(=O)CCl)ccc1OC(F)F (configuration not stated)	9	56*	-8	0	74*
Cc1ccc(-n2c(Cc3cccn3C)nnc2SCC(=O)Nc2ccc3c(c2)OCO3)cc1	10	14*	39*	-8	2
O=C(O)c1cccc(NC(=S)NC(=O)C(c2ccccc2)c2ccccc2)c1	-1	14*	-5	-20	8
O=C(Cn1nc(C(=O)O)c2ccccc2c1=O)Nc1cc(Cl)cc(Cl)c1	-4	1	-9	-25	.
CO[C@@H](CNC(=O)Cc1cccc2ccccc12)c1cccc(F)c1	.	.	-4	.	.
COc1ccc(-c2cc(N)n(S(=O)(=O)c3c(F)c(F)c(F)c(F)c3F)n2)cc1OC	-11	14*	2	-4	2
COc1ccc(C2CC(c3cccs3)=NN2C(=O)CCl)cc1OC (configuration not stated)	15	74*	-16	6	81*
Oc1ccc(CNc2cccc(F)c2)c2cccnc12	.	.	45	.	.
COc1ccc(S(=O)(=O)Nc2ccc(F)cc2)cc1N(C)S(=O)(=O)c1ccc(Cl)cc1	-11	17*	4	-1	-2
Cc1cccc(/C=N/NC(=O)c2cc(Br)ccc2OCc2ccccc2)n1	14	-3	.	125*	.
COc1ccccc1-c1cc(C(=O)NCc2cccnc2-c2cccs2)[nH]n1	.	.	3	.	.
O=C(O)c1ccc2ncsc2c1	-6	17*	4	3	38*
O=C(c1cccs1)N1N=C(c2ccccc2)C[C@H]1c1ccc2nccnc2c1	.	.	-1	.	.
CC1CCC2C(=O)N(c3cc(Cl)ccc3OC(=O)c3ccco3)C(=O)C2C1 (configuration not stated)	8	46*	6	-1	60*
c1ccc(CCNc2nc(-c3ccccn3)cs2)cc1	4	-3	20	-6	.
Cc1cc(C(=O)Nc2nc(-c3cc4ccccc4o3)cs2)no1	.	.	-16	.	.
CCOc1ccc2nc(N(CCCn3ccnc3)C(=O)COc3ccccc3)sc2c1	.	.	31	.	.
COc1ccc2cc(C3(C)NC(=O)N(CC(=O)NCc4ccco4)C3=O)ccc2c1 (configuration not stated)	0	16*	2	3	12*
CS(=O)(=O)c1ccc2nc(NC(=O)c3ccccc3)sc2c1	-3	-2	-2	5	.
CN(C)CCCN(C(=O)C1COc2ccccc2O1)c1nc2ccc(F)cc2s1 (configuration not stated)	-9	1	-11	7	.
O=C(/C=C/c1c(F)cccc1Cl)Nc1cccnc1	-16	20*	1	4	16*
Cc1ccn2c(NC(=O)Cc3cccc4ccccc34)c(-c3ccccc3)nc2c1	.	.	9	.	.
Cc1ccc(C2=NN(C(=O)CCl)C(c3cccs3)C2)o1 (configuration not stated)	3	14*	2	-6	59*
CC(C)C12CN(C(=O)c3ccccc3[N+](=O)[O-])CC(C(C)C)(CN(C(=O)c3ccccc3[N+](=O)[O-])C1)C2=O	2	29*	2	-2	35*
COc1ccc(-n2c(C)nc3ccc(NC(=O)COc4ccc(F)cc4)cc3c2=O)cc1	.	.	11	.	.
SMILES	Yp Topo-I inh	SARS 3CLpro inh-1	SSB-PriA inh	MazEF act	SARS 3CLpro inh-2
Cc1ccc(Nc2c(-c3ccc(N4CCOCC4)cc3)nc3ncccn23)cc1C	-4	-1	0	10	.
CNC(=O)N(O)C1N(/N=C/c2cccs2)C(=S)SC1(C)C (configuration not stated)	-2	13*	i	9	2
COc1ccc(C2CC(c3cccs3)=NN2C(=O)c2ccccc2)cc1OC (configuration not stated)	43	-3	5	4	.
CC(=O)c1ccc(NC(=O)c2ccc(NC(=O)c3ccco3)cc2)cc1	4	2	14	-126	.
COc1cccc(C(C(=O)NCc2ccco2)N(Cc2ccco2)C(=O)Cn2nnc3ccccc32)c1 (configuration not stated)	38	28*	10	0	40*
CCN(c1ccc(OC)cc1)S(=O)(=O)c1nnc(NC(=O)COc2ccc(C)cc2)s1	-6	13*	-10	0	1
Fc1cc(-c2ccncc2)c2ncccc2c1	.	.	34	.	.
CS(=O)(=O)c1ccc(CC(=O)Nc2nc(-c3ccccn3)cs2)cc1	.	.	75*	.	.
COc1ccc(C(C(=O)NCC2CCCO2)N(C(=O)Cn2nnc3ccccc32)c2ccc(NC(C)=O)cc2)c(OC)c1 (configuration not stated)	0	18*	-5	11	11
COc1cccc(N2C(=O)/C(=C/c3ccc(C)o3)C(=O)NC2=S)c1	1	13*	2	0	-4
O=C(/C=C/c1cccs1)Nc1scc(-c2ccccc2)c1C(=O)O	-4	23*	6	-12	61*
COc1ccc(N(C(=O)Cn2nnc3ccccc32)C(C(=O)NCc2ccco2)c2ccc(C)o2)cc1 (configuration not stated)	14	21*	-6	9	26*
Fc1ccc2cnc(-c3ccccc3)c(-c3cccc(C(F)(F)F)c3)c2c1	0	.	-1	-24	.
O=[N+]([O-])c1ccc(NN=Cc2cccc(O)c2)nc1	-10	.	-23	11	.
COc1ccc(-c2csc(CN3CCN(C(=O)c4ccc(Br)o4)CC3)n2)cc1	.	.	44*	.	.
O=C(NCc1ccc(F)cc1)c1ccc(S(=O)(=O)Nc2cccc(C(F)(F)F)c2)cc1	-5	18*	-1	-1	11
Cc1ccc(CN2C(=O)CSc3ccc(C(=O)NCCN4CCOCC4)cc32)cc1	1	19*	-8	-1	8
C=C1Nc2ccccc2N(CC(=O)Nc2nc(-c3ccccn3)cs2)C1=O	.	.	57	.	.
Cc1ccccc1Nc1nnc(SCC(=O)Nc2ncc(C(F)(F)F)cc2Cl)s1	10	20*	0	-13	-4
CCN1CCN(C(=O)N2CCCC(Cc3nc(-c4ccccc4C)no3)C2)C(=O)C1=O (configuration not stated)	.	.	-14	.	.
CCCn1c(SCC(=O)Nc2nnc(C(C)C)s2)nc2c1c(=O)n(C)c(=O)n2C	-1	0	-13	13	.
CC(C)Oc1cc(NC(=O)CSCC(=O)Nc2cccc(C(F)(F)F)c2)c(Cl)cc1Cl	-7	17*	-12	-5	1
CCC(C)(C)NC(=O)C(c1ccc(OC)cc1)N(CCOC)C(=O)CCC(=O)Nc1nccs1 (configuration not stated)	14	1	-15	0	.
Cc1noc(C)c1CC(=O)NCCOc1ccc(F)cc1	.	.	3	.	.
O=C(N/N=C/c1ccncc1)c1cccc(S(=O)(=O)Nc2ccc(Cl)cc2)c1	2	62*	i	8	-1
Cc1nnc(SC(=O)N2c3ccccc3Sc3ccccc32)s1	-9	24*	-4	9	38*
CC(C)c1nc(-c2ccc(N3CCN(C(=O)Cc4cn(C)c5ccccc45)CC3)nc2)no1	.	.	61*	.	.
O=C(Nc1cccs1)N1CCOC2(CCOCC2)C1	.	.	15	.	.
